High-throughput results as filed in PubChem.
CBFb RUNX1 block: blocks binding between human CBF-beta and RUNX1; AID 1477; AlphaScreen CBFb-His/RUNX1-biotin binding, biochemical; 230,000 tested, under 10 active; Potency, µM (highest dose often 59.8 µM), for inactives: at the top dose activity, negative = inhibition, most hits filed as inhibitors; Q01196+Q13951; further: % of control where 0% means no effect
Target sequence (Q01196 whole entry, looked up): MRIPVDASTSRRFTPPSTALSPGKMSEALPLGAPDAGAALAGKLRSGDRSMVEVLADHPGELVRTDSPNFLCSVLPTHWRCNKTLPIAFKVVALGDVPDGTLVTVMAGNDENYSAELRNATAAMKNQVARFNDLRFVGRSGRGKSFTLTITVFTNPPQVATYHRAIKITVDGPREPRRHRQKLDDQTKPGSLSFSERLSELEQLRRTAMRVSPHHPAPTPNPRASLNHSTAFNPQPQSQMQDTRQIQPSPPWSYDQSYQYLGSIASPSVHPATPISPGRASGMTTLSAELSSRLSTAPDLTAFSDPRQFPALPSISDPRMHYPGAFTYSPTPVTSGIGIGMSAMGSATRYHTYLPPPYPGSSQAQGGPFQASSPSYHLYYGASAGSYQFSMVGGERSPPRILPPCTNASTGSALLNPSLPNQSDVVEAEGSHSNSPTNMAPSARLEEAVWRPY
Target sequence (Q13951 whole entry, looked up): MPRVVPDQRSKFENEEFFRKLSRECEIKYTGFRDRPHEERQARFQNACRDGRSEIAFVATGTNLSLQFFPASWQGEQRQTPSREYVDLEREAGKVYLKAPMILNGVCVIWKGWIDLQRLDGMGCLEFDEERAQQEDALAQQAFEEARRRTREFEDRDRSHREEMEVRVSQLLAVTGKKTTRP
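Compounds were screened at multiple concentrations against a preformed CBF-beta(His)/RUNX1(biotin) complex (30 nM of each) for 15 min at room temperature, followed by 90 min with nickel and streptavidin beads and AlphaScreen reading.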
MBNL1 CUG block: MBNL1-poly(CUG) RNA binding inhibition | Q9NR56 | TR-FRET MBNL1-His/biotin-(CUG)12 binding, 665/545 ratio | Potency, µM (series often up to 57.5 µM), without a hit: at the top dose activity change, negative = inhibition, usual class: inhibitors | 280,000 tested, 0.036% active | AID 2675; active means well fitted inhibition curve with a large enough effect in the signal ratio, with a control signal flat, not every such curve was filed as active; inconclusive means small, poorly fitted or top-dose-only effect, or effect the other way, or a change in a side signal; inactive means no such curve, though single readings can be large or run the other way; the % refers to the signal ratio; further: potency means the concentration at half of the fitted maximal effect; on the % scale 0 is the no-effect control and ±100 the full control effect
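TR-FRET between His-tagged MBNL1 and biotin-(CUG)12 RNA, detected with Tb anti-His antibody (0.055 ng/ul) and streptavidin-XL665 (5 nM), 60 min at room temperature. Compounds titrated 92 nM to 58 uM; 665/545 nm ratio normalized to buffer and complex controls.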
Rango release inh: inhibitors of RanGTP-induced Rango-importin beta complex dissociation. O95149+P62826. Biochemical FRET Rango-importin beta, RanGTP-induced dissociation. Potency, µM (titrated, usually from 46.1 µM), without a hit: at the top dose activity change, negative = inhibition. 340,000 tested, 0.071% active. AID 540253; calls by dose curve; further: potency means the concentration at half of the fitted maximal effect; % of control where 0% means no effect; nearly all actives have a fitted effect of over 45% in size
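FRET read at 45 min, room temperature: inhibitors block the CFP/YFP signal rise when RanGTP (0.6 uM Ran, 2 mM GTP, 0.2 uM RCC1) frees Rango (0.1 uM) from importin beta (0.25 uM). Pre-read after 5 min compound exposure flags interference.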
ClpP mod: qHTS Assay for Activators of ClpP; purified B. subtilis ClpP, FRET peptide cleavage, 20 min; 340,000 tested, 1.9% active; Potency, µM (titrated, usually from 57.5 µM), inactives show top-dose activity change, negative = active; ATP-dependent Clp protease proteolytic subunit (Bacillus subtilis (strain 168)), P80244; AID 651965, 2013; active means well fitted falling curve with a large enough effect; inconclusive means small, poorly fitted or top-dose-only effect; inactive means no such curve, though single readings can be large or run the other way; further: potency means the concentration at half of the fitted maximal effect; the source files actives as falling curves though it sought activators and does not explain the sign; nearly all actives have a fitted effect of over 65% in size
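ClpP 10 microg/mL final, pH 8 Tris/KCl buffer with BSA, glycerol, Tween-20; compound pinned in; FRET-FV substrate; RT 20 min; Ex320/Em430; ΔFRET vs ADEP 5.8 microM, DMSO, no enzyme.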
Rango complex inh: inhibitors of Rango-importin beta complex formation | Rango CFP/YFP FRET sensor + importin beta, 45 min | Q14974 | 340,000 tested, 0.031% active | Potency, µM (titrated, usually from 92.2 µM), for the others: at the highest dose inhibition of complex formation; calls by dose curve;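 further: potency means the concentration at half of the fitted maximal effect; 0% = DMSO wells and 100% = buffer wells lacking importin beta; nearly all actives have a fitted effect of over 15% in size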
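FRET biosensor Rango (snurportin 1 IBB between N-terminal EYFP and C-terminal Cerulean), 50 nM in PBS/1 mM DTT/0.02% Tween-20/0.1% BSA, preincubated 5 min RT with compound; 0.125 microM importin beta added, 45 min RT, CFP/YFP FRET ratio read.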
MBNL1 TRFRET: blocks human MBNL1 binding to CUG repeat RNA, TR-FRET validation. shares compounds with MBNL1 CUG block. TR-FRET MBNL1-His / biotin-(CUG)12 binding, 60 min. Potency, µM (titrated, usually from 57.6 µM), for inactives: at the highest dose activity change, negative = inhibition, most hits filed as inhibitors. 140 tested, 50% active
MBNL1 AlphaScrn: MBNL1-CUG RNA binding inhibition, AlphaScreen validation | AlphaScreen MBNL1-His / biotin-(CUG)12 binding | AID 493205 | shares compounds with MBNL1 CUG block | Potency, µM (highest dose often 57.7 µM), for inactives: top-dose activity, negative = inhibition, actives largely listed as inhibitors | 140 tested, 30% active
Menin-MLL HTRF: MBNL1-CUG RNA binding inhibitor counterscreen activity. shares compounds with MBNL1 CUG block. His-Menin/biotin-MLL peptide TR-FRET counterscreen. Potency, µM (doses to about 57.6 µM), without a hit: top-dose activity, negative = inhibition, actives largely listed as inhibitors. 120 tested, 20% active
The depositor's hits bear a star; ? = inconclusive; nt = not tested or not shown. This is one part of a sample in which hits are shown more often than they occur. Unless noted, the call rests on the fitted dose curve; in most records, active means well fitted curve in the direction sought with a large enough effect; inconclusive means small, poorly fitted or top-dose-only effect, or another doubt; inactive means no such curve, though single readings can be large; an effect the other way counts as inactive or inconclusive.

SMILES | CBFb RUNX1 block | MBNL1 CUG block | Rango release inh | ClpP mod | Rango complex inh | MBNL1 TRFRET | MBNL1 AlphaScrn | Menin-MLL HTRF
CCOC(=O)/C(=N\Nc1ccccc1Cl)N1CC(C)OC(C)C1 (stereo unspecified) | 5% | 0.025µM* | 0% | nt | -2% | -4% | -6% | -1%
CCc1ccc(NC(=O)CSC2=Nc3ccccc3C3=NC(CC(=O)NCc4ccccc4)C(=O)N23)cc1 (stereo unspecified) | nt | nt | nt | -2% | nt | nt | nt | nt
CCN(C(=O)COc1ccc2ccc(=O)oc2c1)C1CCCCC1 | nt | nt | 0% | 25µM* | -1% | nt | nt | nt
Cn1nccc1NC(=O)Nc1ccc(Cl)cc1 | 3% | 40µM* | -9% | 0% | -4% | 10µM* | 0% | ?
Cc1cccc(C2NC(=O)c3c(sc4c3CCN(C)C4)N2)c1O (stereo unspecified) | nt | nt | nt | 4% | nt | nt | nt | nt
O=C(Nc1ccc(-c2nc3ccccc3o2)cc1)c1cccnc1 | 5% | 8% | 4% | -2% | 3% | nt | nt | nt
COc1cc2c(C#N)c(N3CCCCC3)nc(N)c2c(N)n1 | 5% | 5% | ? | 28µM* | ? | 9% | 13% | 2%
CCCCN(C)CCCNC(=O)c1cc(-c2ccc(Br)s2)nc2ccccc12 | nt | nt | nt | 4% | nt | nt | nt | nt
O=c1[nH]c(Nc2ccc(F)cc2)cc2ccccc12 | -26% | nt | ? | ? | ? | 33µM* | 13µM* | 2%
O=C1NC(=O)C2C1C(c1ccccc1)N1C3C(=O)NC(=O)C3C(c3ccccc3)N21 (stereo unspecified) | -10% | 32µM* | 13% | 1% | -5% | ? | ? | 1%
Cc1ccc(NC2c3ncccc3C(=O)N2Cc2cccs2)cc1 (stereo unspecified) | -7% | 40µM* | 8% | nt | 4% | 52µM* | 26µM* | -4%
CC12CCC(C)(c3nc4ccccc4nc31)C2(C)C | 3% | -6% | 48% | nt | 7% | nt | nt | nt
CCCCNC(=O)CCCCCn1c(=O)[nH]c2cc(OC)c(OC)cc2c1=O | 5% | -11% | -1% | 28µM* | 0% | nt | nt | nt
COc1ccccc1OCC(=O)N(Cc1cccs1)C1CCS(=O)(=O)C1 (stereo unspecified) | nt | nt | nt | -9% | nt | nt | nt | nt
CC(C)N1CCC2(CC1)C(C#N)=C(N)NC(S)=C2C#N | -8% | ? | nt | nt | nt | 21µM* | -12% | 18µM*
CCOC(=O)c1cc2c(C)nn(-c3ccccc3)c2s1 | 12% | 2% | 1% | -12% | 0% | nt | nt | nt
Cc1cnccc1/C=C/c1ccc(N)cc1 | nt | nt | nt | -7% | nt | nt | nt | nt
Cc1ccccc1NC(=O)Cn1cc(S(=O)(=O)N2CCCC2)c(S(=O)(=O)N2CCCC2)c1 | nt | nt | nt | 1% | nt | nt | nt | nt
CC(Sc1ncc(C#N)c(N)n1)C(=O)Nc1ccccc1 (stereo unspecified) | 8% | 40µM* | -4% | -1% | 0% | -1% | ? | -2%
O=C(OC[C@H]1O[C@@H](OC(=O)c2cc(O)c(O)c(OC(=O)c3cc(O)c(O)c(O)c3)c2)[C@H](OC(=O)c2cc(O)c(O)c(OC(=O)c3cc(O)c(O)c(O)c3)c2)[C@@H](OC(=O)c2cc(O)c(O)c(OC(=O)c3cc(O)c(O)c(O)c3)c2)[C@@H]1OC(=O)c1cc(O)c(O)c(OC(=O)c2cc(O)c(O)c(O)c2)c1)c1cc(O)c(O)c(OC(=O)c2cc(O)c(O)c(O)c2)c1 | nt | nt | nt | -7% | nt | nt | nt | 37µM*
COc1ccc(S(=O)(=O)N(C)c2ccc(C(=O)N3CCCCC3)cc2)cc1 | nt | 3% | -11% | -19% | -1% | nt | nt | nt
CCOC(=O)N1CCN(c2ccc(S(=O)(=O)N3CCOCC3)cn2)CC1 | nt | nt | -13% | 28µM* | 0% | nt | nt | nt
NC[C@H](O)c1ccc(O)c(O)c1 | ? | nt | 3% | -4% | ? | 6.5µM* | ? | ?
CCOC(=O)c1c(C)[nH]c(C)c1C(=O)CSc1nc2ccccc2c(=O)n1-c1ccccc1C | -8% | 5% | 0% | 28µM* | 0% | nt | nt | nt
COCCNC(=O)CCC1CCN(C/C=C/c2ccccc2OC)CC1 | nt | -34% | -7% | nt | 1% | -20% | ? | 5%
SMILES | CBFb RUNX1 block | MBNL1 CUG block | Rango release inh | ClpP mod | Rango complex inh | MBNL1 TRFRET | MBNL1 AlphaScrn | Menin-MLL HTRF
COC(=O)Nc1csc2c1NC(=O)CCCC2 | -4% | nt | 37% | nt | 3% | 26µM* | 10µM* | -13%
CN(C)CCCCCCNc1cc(N2CCN(C)CC2)ncn1 | nt | nt | nt | 0% | nt | nt | nt | nt
Cc1ccc(NC(c2nnc(-c3ccccc3)o2)c2ccccc2F)c(Cl)c1 (stereo unspecified) | nt | nt | nt | -4% | nt | nt | nt | nt
CCc1ccc(NC(=O)C2CCCN(S(=O)(=O)c3cccs3)C2)cc1 (stereo unspecified) | nt | 7% | 1% | nt | 0% | nt | nt | nt
O=C(NC1CCCC1)c1cc(Nc2cccc(C(F)(F)F)c2)nc2ccccc12 | nt | nt | nt | 4% | nt | nt | nt | nt
Cc1ccc(C)c(NC(=O)Cn2c(=O)n(CCCS(=O)(=O)C3CCCCC3)c(=O)c3ccccc32)c1 | nt | nt | nt | -7% | nt | nt | nt | nt
CCOc1ccc2oc(=O)cc(CN3CCN(c4cc(C)ccc4C)CC3)c2c1 | nt | nt | nt | -2% | nt | nt | nt | nt
COc1cc(C2C3=C(CCCC3=O)Nc3ccc4ncccc4c32)ccc1O (stereo unspecified) | 3% | ? | -2% | nt | 0% | nt | nt | nt
CNC[C@H](O)c1ccc(O)c(O)c1 | ? | 22µM* | 6% | -1% | 0% | -14% | -2% | 4%
NCCCC(N)CC(=O)NCC1NC(=O)C(CO)NC(=O)C(N)CNC(=O)C(C2CCN=C(N)N2)NC(=O)/C(=C/NC(N)=O)NC1=O (stereo unspecified) | nt | nt | nt | nt | nt | -1% | -7% | nt
Cc1ccc(NC(=O)Nn2cnnc2)cc1Cl | nt | 40µM* | 0% | 0% | -2% | 26µM* | -1% | ?
COc1cc(C(=O)N/N=C/c2ccc(OC)c(CN3CCN(c4ccc(F)cc4)CC3)c2)ccc1O | 0% | 32µM* | 5% | -4% | 1% | ? | -29% | -18%
Cc1cc(C(Br)(Br)Br)nc2ccccc12 | nt | nt | nt | 1% | nt | nt | nt | nt
O=C(NN=C1C2CC3CC(C2)CC1C3)c1ccncc1 | 4% | 5% | -26% | -1% | ? | nt | nt | nt
